Binding signal data for 43 sequences are collected here from paper PMC7819943, “Rice protein-binding microarrays: a tool to detect cis-acting elements near promoter regions in rice”.

In all, about 39,000 sequences were measured (“fluorescence intensity (a.u.)”: median about 4,300, highest 2% from about 39,000 on). The list comes from a sample in which the highest values are over-represented; it also holds similar and randomly drawn sequences.

The target of the experiment is T1, OsSMF1 (Oryza sativa, UniProt Q6ZLB0 1-436).
T1 sequence: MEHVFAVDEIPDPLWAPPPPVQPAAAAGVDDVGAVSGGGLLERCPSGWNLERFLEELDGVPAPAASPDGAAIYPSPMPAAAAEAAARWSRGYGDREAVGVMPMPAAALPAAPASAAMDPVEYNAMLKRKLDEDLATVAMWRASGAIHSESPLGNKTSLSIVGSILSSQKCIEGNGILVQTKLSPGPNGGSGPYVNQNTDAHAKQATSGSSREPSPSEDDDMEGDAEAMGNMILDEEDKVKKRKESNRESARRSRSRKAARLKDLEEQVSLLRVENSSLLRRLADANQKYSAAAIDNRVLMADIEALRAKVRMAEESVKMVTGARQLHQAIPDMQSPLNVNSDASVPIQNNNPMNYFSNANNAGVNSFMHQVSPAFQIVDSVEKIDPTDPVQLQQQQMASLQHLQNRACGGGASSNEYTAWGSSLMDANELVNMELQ
The experiment can be described thus: protein-binding microarray (RPBM); PBS, 2% BSA, 51.3 ng/ul salmon testes DNA, 50 uM zinc acetate, 200 nM TF, 25 C, 1 h; high values mean tight binding. The following applies: protein: recombinant; tags: N-terminal polyhistidine and DsRed monomer fusion (pET32a); chain copies: 2; label: CyDye5-dUTP incorporated in the synthesized complementary strand; 3' TTTTT single-stranded linker to array surface; dsDNA, one strand shown. In short, it runs like this:
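Polyhistidine-tagged DsRed fusions of transcription factors, joined at the N-terminus, were expressed in E. coli BL21-CodonPlus and isolated on Ni–NTA. They were incubated at 200 nM for 1 h at 25 °C on a custom Agilent array, double-stranded and BSA-blocked, in PBS with 2% BSA, salmon testes DNA and 50 µM zinc acetate. The binding signal is per-feature fluorescence intensity (arbitrary units) read on an Axon 4000B scanner after washing.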
Turning to “AATGAGATACTTAGACTTGTGAGGCCCGACGTGTCCAATCCGGAGTCACCTAGTGCAG”, the binding signal is 4470 fluorescence intensity (a.u.). Turning to “GTTCAATTCCTGCTGGATGCACGTGAACCGGAACGTTCCACGGAGTCACCTAGTGCAG”, the binding signal is 52000 fluorescence intensity (a.u.). On to “GTCCAGATTCGTTGTACTAGAATATGTCAGATCCAGTCCTCGGAGTCACCTAGTGCAG”, for which the binding signal was 3410 fluorescence intensity (a.u.).

In the case of “AAATATAATAAATTTAATGTTAACATATTTTACACGTAAGCGGAGTCACCTAGTGCAG”, the binding signal is 9740 fluorescence intensity (a.u.). Under “TTATTCATACATGTCACTGCCAGGCTGCTGTCTACTTCTTCGGAGTCACCTAGTGCAG” stands 4950 fluorescence intensity (a.u.); under “CCCTGCGCTGCCACGCGGCCGGCATCCGCCAAAGCAACAGCGGAGTCACCTAGTGCAG”, 4880 fluorescence intensity (a.u.).

Take “CGTTGGGCTCAAGGGGAGGGATATCTATCTAACAGTAACACGGAGTCACCTAGTGCAG”: the binding signal is 4110 fluorescence intensity (a.u.). With “CTTAGCCGGCTATACGCGGCTACGTTGGCTGACTTGGTAGCGGAGTCACCTAGTGCAG”, the binding signal was 4170 fluorescence intensity (a.u.). Turning to “TACTTAGTAGCTAGGAGCTATATTGGTTGGAAAGGAGCGCCGGAGTCACCTAGTGCAG”, the binding signal was 51200 fluorescence intensity (a.u.). Consider “CCGCCCCACGCGGCGCCACCACACCACCGCGCGCGTCGCTCGGAGTCACCTAGTGCAG”, for which the binding signal was 5900 fluorescence intensity (a.u.). For “TTGGATGTTTGCCGTGGACAAGTGCTAACTGTCAAAACCCCGGAGTCACCTAGTGCAG” the value was 34900 fluorescence intensity (a.u.); for “GCGGCTGAATTAATCTCCATCTGGCGAGCATCCACATCCTCGGAGTCACCTAGTGCAG”, 52300 fluorescence intensity (a.u.); for “AGAGCCGAGGCCCGAATTCCTCCGGTCCTCCTCGTGACCCCGGAGTCACCTAGTGCAG”, 15400 fluorescence intensity (a.u.). Regarding “ATTTTATTATTCTTGCAGATCAAATTGCCACGTAAGCGTCCGGAGTCACCTAGTGCAG”, the binding signal was 47800 fluorescence intensity (a.u.).

Take “TGATTGTTTAACCAAAATATATGCAATTGACTAAGCAAAACGGAGTCACCTAGTGCAG”: the binding signal was 3220 fluorescence intensity (a.u.). In the case of “GTTTGAATAGGTCTTTCGTCCCACGTGGCATTGACGTGGCCGGAGTCACCTAGTGCAG”, the binding signal was 45700 fluorescence intensity (a.u.). Under “CACACCTGACACAACACTTACACATCATACCAGAAGAAAACGGAGTCACCTAGTGCAG” stands 3210 fluorescence intensity (a.u.); under “CAACACCCAACCCCAATTGGTCGCGGTGGGTCGGACGGACCGGAGTCACCTAGTGCAG”, 34900 fluorescence intensity (a.u.); under “CTGTGCCGCTCGCTCGTTCGCTCTGTGACTGTACGTACATCGGAGTCACCTAGTGCAG”, 4590 fluorescence intensity (a.u.). Under “AAGCGATGGAAGCAGCAGACGTGTCGCACGGGAATTTGAGCGGAGTCACCTAGTGCAG” stands 5240 fluorescence intensity (a.u.); under “AGAGAGCAGTGGAGTGCTGTCAGCCGTTGGATGGCCATCCCGGAGTCACCTAGTGCAG”, 3400 fluorescence intensity (a.u.). For the sequence “ACCCACGCACTCACTGACGATGCAATGCGGCCATATGCTACGGAGTCACCTAGTGCAG”, the binding signal is 3240 fluorescence intensity (a.u.). Under “GATTACATGTAGACTATTTATCTACGTGGACAAAATCTCTCGGAGTCACCTAGTGCAG” stands 13100 fluorescence intensity (a.u.); under “TAGGCCCACACCTAGTCAGCTCAATCGAAATACAACCCACCGGAGTCACCTAGTGCAG”, 3450 fluorescence intensity (a.u.). With “AGTACATAATTACGCACATGTGACACACACCACACATACTCGGAGTCACCTAGTGCAG”, the binding signal was 3140 fluorescence intensity (a.u.).

For the sequence “ACTGCCATGGTTGCGGAGCAGGATGGTGACGTGGATCCCACGGAGTCACCTAGTGCAG”, the binding signal was 17700 fluorescence intensity (a.u.). For “GCGGCTTCTCGCCGGCGGCGACCACCACCCGTCACCCACCCGGAGTCACCTAGTGCAG” the value was 3380 fluorescence intensity (a.u.); for “CCTTCCGTTCGACGCGACACGCGAGTCATTGCTGCCACCACGGAGTCACCTAGTGCAG”, 3680 fluorescence intensity (a.u.). With “CTTCTTCTTGTGATGCTTATATATGACTATGTATGTAGTGCGGAGTCACCTAGTGCAG”, the binding signal was 3940 fluorescence intensity (a.u.). Under “TAGATGTTACTCCCTCCGTCCCTTCGTCCTAAAATGTAGCCGGAGTCACCTAGTGCAG” stands 35900 fluorescence intensity (a.u.); under “ACCGATGCCATCATCCACGTCATCGTCCACGTGTCACCCACGGAGTCACCTAGTGCAG”, 45100 fluorescence intensity (a.u.). For “AAGATAAATGGTTAAACCTTATATGTGAAACCAGAGAAAACGGAGTCACCTAGTGCAG” the value was 21100 fluorescence intensity (a.u.); for “AGGGGCCACACCGACCCTCCACGTCATCGTCCACGTCACCCGGAGTCACCTAGTGCAG”, 40900 fluorescence intensity (a.u.); for “AACAAAAGTTGTTTTGACTCACGCGGTGGCTGTTGTCTGTCGGAGTCACCTAGTGCAG”, 6340 fluorescence intensity (a.u.).

As to “ATGTTTAGTTCCACGTCAAAATTGGAAGTTTGAAGAAATTCGGAGTCACCTAGTGCAG”, the binding signal is 3980 fluorescence intensity (a.u.). For the sequence “TCCAGTTTCGCGTAGCTGCGTGACAGTTCAATTGAACTCTCGGAGTCACCTAGTGCAG”, the binding signal is 3200 fluorescence intensity (a.u.). Consider “TTCCCCTTCCGCGACTGCGAGCTTCTCCGCCGCCGCCGCCCGGAGTCACCTAGTGCAG”, for which the binding signal is 3160 fluorescence intensity (a.u.). Under “TTGCTTGCGAGCAAAGGTGGAGTTCATGCCCTCATCATATCGGAGTCACCTAGTGCAG” stands 3710 fluorescence intensity (a.u.); under “TTAATGTCCGAACACCTCATACAACGTGACGCGTCAAAACCGGAGTCACCTAGTGCAG”, 6890 fluorescence intensity (a.u.). Under “TCCATTGCATATAATTCAATTCATCGAAATCATGACATTTCGGAGTCACCTAGTGCAG” stands 46400 fluorescence intensity (a.u.); under “TCAGCGAATTGGTACGTACCCTTGTACGTGTTGACGCCATCGGAGTCACCTAGTGCAG”, 3650 fluorescence intensity (a.u.). For “ACATTATCATGTCACGTCGTCGCGTAATCATGGGTACCCACGGAGTCACCTAGTGCAG”, the binding signal is 4200 fluorescence intensity (a.u.). For the sequence “TCCTTTCGTTATCTGTACGGCAGTGACGTCCACGACTCGACGGAGTCACCTAGTGCAG”, the binding signal was 4340 fluorescence intensity (a.u.).
